# Shown are actives, neighbours in structure and some others; about 1.4% of the full set was active somewhere.
# BH1578 lux ind: inducers of Vibrio cholerae quorum light production without autoinducers, primary screen, BH1578 luxS cqsA deficient, single point; AID 588436, 2011; V. cholerae BH1578 lux reporter, luminescence, 6 h; activation, % at 18.7 µM; hit rate 0.16% among 350,000; in the data active means activation mostly above about 9.7%, no sharp cut-off
# PrPC surface inh: inhibitors of human cell surface prion protein PrPC, primary screen, cell-based, TR-FRET. TR-FRET read-out. hit rate 0.43% among 370,000. inhibition, % at 13.8 µM. AID 720596, 2013. Major prion protein (Homo sapiens), P04156; in the data active means inhibition above about 24%; further: 0% = median of the test wells and 100% = reference compound wells
# FadD28 binding: inhibitors of FadD28 bisubstrate probe binding, primary screen, biochemical, fluorescence polarization, single point. inhibition, % at 12.5 µM. hit rate 0.22% among 360,000; in the data active means inhibition above about 8.5%, passing the limit was not always enough
# PrP UTR inh: inhibition of PrP 5' UTR reporter expression. inhibition, % (concentration not given with the values). AID 488862, 2010. cell-based PrP 5' UTR mRNA reporter, plate reader. hit rate 0.35% among 340,000; in the data active means inhibition above about 52%; further: 0 = median of the neutral control wells
# SSB-PriA inh: inhibitors of Klebsiella pneumoniae PriA binding to SSB C-terminal tail, primary screen, biochemical, AlphaScreen; AID 1272365, 2023; AlphaScreen SSBct-PriA binding, biotinylated peptide; hit rate 0.6% among 430,000; inhibition, % at 33 µM; PriA–SSB C-terminal tail interaction (Klebsiella pneumoniae); in the data active means inhibition mostly above about 37%, no sharp cut-off; inactive means mostly below about 20%;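 further: plate controls were negative control peptide for no effect and reference peptide for full effect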
# PrPC TRFRET cf: confirmation of inhibitors of cell surface human prion protein, confirmation, cell-based, TR-FRET; shares compounds with PrPC surface inh; cell surface PrPC level; inhibition, % at 13.8 µM; hit rate 65% among 1,500; AID 743200, 2013; in the data active means inhibition above about 25%
# LD9 cytotox: cytotoxicity in LD9 cells, cytotoxicity control for cell surface PrPc inhibitor project, cell-based, luminescence, high throughput | shares compounds with PrPC surface inh | luminescence viability | inhibition, % at 13.8 µM | hit rate 29% among 1,500 | AID 743201, 2013; in the data active means inhibition above about 9.5%
# Numbers without * were called inactive; i = inactive; . = no result shown; ! = not confirmed by another sample.
SMILES,BH1578 lux ind,PrPC surface inh,FadD28 binding,PrP UTR inh,SSB-PriA inh,PrPC TRFRET cf,LD9 cytotox
CCN1CCN(Cc2ccc(NC(=O)c3ccc(C)c(NC(=O)c4ccc5n[nH]nc5c4)c3)cc2C(F)(F)F)CC1,0,0,-4,13,-10,.,.
Cc1cccc(C)c1NS(=O)(=O)c1ccc(-c2cnc(C3CC3)o2)cc1,i,25*,-6,30,-5,14,29*
Cc1ccc(N2CC(C(=O)NCC(O)C3CCCCC3)CC2=O)cc1C (stereo unspecified),.,.,.,.,-10,.,.
Cc1ccc2c(c1)[C@H]1[C@H](CO2)[C@H](c2ccccc2)[C@]2(C)C(=O)Nc3ccc(Cl)cc3C(=O)N12,-1,25*,0,2,7,14,-7
N#Cc1cccc(NC(=O)c2cc(C3CCCCN3S(=O)(=O)c3ccccc3)on2)c1 (stereo unspecified),0,26*,-2,.,.,17,-2
COc1cccc2sc(OC3CN(C(=O)COc4ccccc4F)C3)nc12,.,.,.,.,-10,.,.
O=c1[nH]c2cc3c(cc2cc1CN(CC1CCCO1)S(=O)(=O)c1ccccc1)OCCO3 (stereo unspecified),2,55*,0,-12,-19,14,-2
Cc1cccc(-n2ncc3c(N(CCO)CCO)ncnc32)c1,0,8,-3,-66,-4,.,.
Cc1onc(-c2ccccc2)c1C(=O)Oc1cccnc1,i,30*,-2,-22,-9,1,-7
CC(C)(C)c1ccc(NC(=O)COc2ccc(-n3ccnc3)cc2)cc1,1,28*,-4,16,17,21,12*
O=C1C(=O)c2ccccc2-c2ccccc21,i,27*,0,-46,14,65*,99*
COc1ccc(C(=O)Oc2ccc(C=NNc3ccc(Cl)c(C(=O)O)c3)cc2OC)cc1,.,.,.,.,-9,.,.
CCS(=O)(=O)N1CCN(c2ccc(Nc3cc(C)ccn3)nn2)CC1,.,.,.,.,-16,.,.
Cc1cc2cc(CNC(=S)NC3CCCCC3)ccc2[nH]1,0,1,-1,-5,12,.,.
Cc1ccc(-n2nc3ccc(NC(=S)NC(=O)/C=C/c4ccco4)cc3n2)cc1,0,65*,1,-34,9,42*,-5
C[C@@H]1CC=C[C@H]2[C@H]1C(=O)N(Cc1ccccc1)[C@H]2c1ccc2ccccc2c1Br,i,42*,-3,4,5,50*,-3
S=C1NC2=C(C(c3ccc(Br)cc3)N1)N1CCC2CC1 (stereo unspecified),0,26*,-8,-23,-3,25*,0
Cc1nn(Cc2ccc(Cl)cc2)c(C)c1NC(=O)c1cc(-c2ccco2)on1,i,32*,-1,1,-7,31*,4
O=C(CSC1=Nc2cccnc2Nc2ccccc21)Nc1ccc(OC(F)(F)F)cc1,.,.,.,.,25,.,.
COc1ccc(OC)c(C2C(=C(O)c3ccc(OC)c(Cl)c3)C(=O)C(=O)N2CCN(C)C)c1 (stereo unspecified),.,.,.,.,-2,.,.
C=C[C@@]1(C)CC(=O)[C@]2(O)[C@@]3(C)[C@@H](O)CCC(C)(C)[C@@H]3[C@H](O)[C@H](OC(C)=O)[C@@]2(C)O1,i,34*,-1,1,-7,26*,-9
COc1ccc([C@@H]2C(C(=O)c3ccco3)=C(O)C(=O)N2c2ccccn2)cc1,.,.,.,.,-7,.,.
C[C@H]1c2cccc(O)c2C(O)=C2C(=O)[C@]3(O)C(O)=C(C(N)=O)C(=O)[C@@H](N(C)C)C3[C@@H](O)C21 (stereo partly specified),0,4,-2,-14,.,.,.
c1csc(CNc2nc(NCC3CCCCC3)c3sccc3n2)c1,-5,26*,-11,.,.,26*,14*
CC(C)C[C@H](NC(=O)c1[nH]cnc1C(=O)N[C@H](C)c1ccccc1)C(=O)OC(C)(C)C,-1,27*,-3,-9,4,24,-2
SMILES,BH1578 lux ind,PrPC surface inh,FadD28 binding,PrP UTR inh,SSB-PriA inh,PrPC TRFRET cf,LD9 cytotox
Cc1ccc2cccc(C(=O)N3CC(Oc4cc(C)oc(=O)c4)C3)c2n1,.,.,.,.,-16,.,.
COc1ccc(NC(=O)NC[C@H](OCCO)c2ccc(C)cc2)cc1,.,.,.,.,-14,.,.
COc1ccccc1Cn1c(=S)[nH]c2ccc(F)cc2c1=O,-1,108*,-2,-17,-3,131*,-5
CC(C)Sc1ccc(CC(=O)Nc2cnoc2)cc1,.,.,.,.,-12,.,.
Cc1ccc(C(=O)Nc2cccc(C(=O)NCc3ccco3)c2)cc1,i,39*,-5,-53,2,22,17*
O=C(Nc1ccc(Br)cn1)c1ccc(Br)s1,i,28*,-3,-82,-9,44*,-3
CC1Cc2ccccc2N1CC(=O)c1c(N)n(Cc2ccccc2)c(=O)n(C)c1=O (stereo unspecified),0,2,-4,-20,7,.,.
CC(C)c1oc(=O)cc2c1[C@@H](O)[C@H]1OC(=O)[C@@]3(C)CC[C@@H](O)[C@@]2(C)C13 (stereo partly specified),0,62*,-1,-9,-7,52*,13*
Cc1ccc2c(c1)[C@H]1[C@H](CO2)[C@H](c2ccccc2)[C@]2(C)C(=O)Nc3ccccc3C(=O)N12,0,11,-4,4,6,.,.
Cc1cc(N)nc(Nc2ccc(C)c(Cl)c2)n1,.,.,.,.,-12,.,.
Cc1ccc(C(=O)NCc2ccco2)cc1,i,4,-1,-13,-5,.,.
O=C(CCCN1C(=O)c2cccc3cccc(c23)C1=O)NC1CCCCC1,.,.,.,.,-19,.,.
Nc1nonc1C(=O)N/N=C/c1ccc(-c2ccc(Cl)c(C(=O)O)c2)o1,-1,-5,-5,-20,.,.,.
COCCNC(=S)N(CCO)Cc1cc2cc3c(cc2[nH]c1=O)OCO3,-8,-2,-1,-26,-12,.,.
N#CC(=Cc1ccc(O)cc1)C(N)=C(C#N)C#N,0,64*,0,47,-17,7,-4
CCCc1cc(Nc2ccccc2)n2ncnc2n1,1,2,-2,-6,-19,.,.
Cc1cccc(OCCCC(=O)Nc2nc3ccccc3[nH]2)c1,0,29*,-1,-31,-7,25*,-8
COc1ccc(/C=C2/SC(=S)N(NS(=O)(=O)c3ccccc3)C2=O)cc1,1,-2,2,-9,0,.,.
Cc1cc(C)c(S(=O)(=O)NCc2cccnc2)c(C)c1,i,46*,.,2,-8,35*,-5
O=C(NCC1CCN(Cc2ccco2)CC1)c1cc2ccccc2oc1=O,.,.,.,.,-11,.,.
Cc1onc(-c2ccccc2Cl)c1C(=O)NCc1ccc2c(c1)cc(C)n2C,i,66*,0,-13,21,10,-3
Cc1ccc(N(C(=O)c2snc(C(N)=O)c2N)C(C(=O)NCCC(C)C)c2ccco2)cc1 (stereo unspecified),0,27*,-5,-2,-2,34*,2
